Laboratory results taken from PubChem BioAssay (NCI).
About 83,000 compounds went through this panel and 20% of them were active in at least one assay; those are over-represented in the sample as a whole.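 How to read the values: 0–100, growth inhibition (40 = 60% inhibited); 0, no net growth; -100 to 0, cell death (-40 = 40% of starting cells died; -100 = all dead).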 Calls of active or inactive are those of the source. How the source made its calls: active means growth percent below 10; inactive means the rest.

What was measured:
Test in all cases: NCI-60 one-dose screen, 48 h (100 = growth as untreated, 0 = no growth, -100 = all killed)
Conditions in all cases: 10 µM unless noted
T-47D breast = tested on: T-47D breast
BT-549 breast = tested on: BT-549 breast
MDA-MB-435 melanoma = tested on: MDA-MB-435 melanoma
SW-620 colon = tested on: SW-620 colon
MCF7 breast = tested on: MCF7 breast
HCT-116 colon = tested on: HCT-116 colon
HCC-2998 colon = tested on: HCC-2998 colon
KM12 colon = tested on: KM12 colon

Measured: growth

N#Cc1c2c(nc3n[nH]c(N)c13)CCCC2
inactive: T-47D breast 98% | BT-549 breast 130% | MDA-MB-435 melanoma 106% | SW-620 colon 96% | MCF7 breast 110% | HCT-116 colon 101% | HCC-2998 colon 92.6% | KM12 colon 111%

C=C1CCC2C3(C)COC(c4ccc(OC)cc4Br)OC3CCC2(C)C1/C=C/C1=CCOC1=O (centres undefined)
inactive: T-47D breast 41.3% | BT-549 breast 73.8% | MDA-MB-435 melanoma 93.7% | SW-620 colon 84% | MCF7 breast 60.7% | HCT-116 colon 53.9% | HCC-2998 colon 57.9% | KM12 colon 83.4%

Cc1ccc(/C=C2\Oc3cc(OCC(=O)c4ccc(Cl)cc4)ccc3C2=O)cc1
inactive: T-47D breast 97.9% | BT-549 breast 110% | MDA-MB-435 melanoma 104% | SW-620 colon 97.1% | MCF7 breast 119% | HCT-116 colon 89.5% | HCC-2998 colon 92.6% | KM12 colon 104%

O=c1c(/C=C/c2ccco2)nnc(SCCN2CCOCC2)n1/N=C/c1ccc([N+](=O)[O-])cc1
inactive: T-47D breast 68.2% | BT-549 breast 94.6% | MDA-MB-435 melanoma 97.4% | SW-620 colon 104% | MCF7 breast 31% | HCT-116 colon 95% | HCC-2998 colon 93.1% | KM12 colon 92%

COc1cc(NCCCCN=C(N)N)c2ncccc2c1
inactive: T-47D breast 18% | BT-549 breast 54.4% | MDA-MB-435 melanoma 104% | SW-620 colon 80.8% | HCT-116 colon 79.1% | HCC-2998 colon 84.3% | KM12 colon 47.5%
active: MCF7 breast -48%

Cc1ccc(-c2nc(/C=N/Nc3cc(C)nc4ccc(Br)cc34)c(C)o2)cc1
inactive: BT-549 breast 86.3%
active: T-47D breast -8.4% | MDA-MB-435 melanoma -95.1% | SW-620 colon -84.7% | MCF7 breast -78.6% | HCT-116 colon -65.8% | HCC-2998 colon -63.4% | KM12 colon -39.9%

CNC(=O)c1cc(Oc2ccc3nc(NC(=O)Nc4ccc(N5CCC(N(C)C)CC5)cc4)sc3c2)ccn1
inactive: T-47D breast 78.1% | BT-549 breast 98.7% | MDA-MB-435 melanoma 98.8% | SW-620 colon 71.6% | MCF7 breast 67.7% | HCT-116 colon 39% | HCC-2998 colon 95.4% | KM12 colon 60.4%

COc1ccc(C(=O)c2sc3nc4c(cc3c2N)CCCC4)cc1OC
inactive: T-47D breast 15.5% | BT-549 breast 24.1% | SW-620 colon 34.6% | MCF7 breast 27.1% | HCT-116 colon 19.4% | HCC-2998 colon 109% | KM12 colon 26.9%
active: MDA-MB-435 melanoma -9.21%

COc1ccc(/C=c2/c(=O)[nH]c3nc4sc(C)c(C)c4c(=O)n23)cc1
inactive: T-47D breast 92.7% | BT-549 breast 85.1% | MDA-MB-435 melanoma 86.8% | SW-620 colon 107% | MCF7 breast 93.6% | HCT-116 colon 93.1% | HCC-2998 colon 113% | KM12 colon 99.2%

CCCCCCCCCCCCCC1=NCCN1CCO
inactive: T-47D breast 65.7% | BT-549 breast 123% | MDA-MB-435 melanoma 85.3% | MCF7 breast 54.8% | HCC-2998 colon 71.2% | KM12 colon 56.7%
active: SW-620 colon -38.6% | HCT-116 colon -36.2%

Nc1nc(-c2ccc(F)cc2)cc(-c2cnn(-c3ccccc3)n2)n1
inactive: T-47D breast 87.1% | BT-549 breast 119% | MDA-MB-435 melanoma 106% | SW-620 colon 99.3% | MCF7 breast 79.9% | HCT-116 colon 106% | HCC-2998 colon 111% | KM12 colon 100%

O=C1/C(=C/c2ccc(F)cc2)CN(C(=O)CCN2CCC(=NO)CC2)C/C1=C\c1ccc(F)cc1
active: T-47D breast -18.9% | BT-549 breast -26.6% | MDA-MB-435 melanoma -49.9% | SW-620 colon -56.5% | MCF7 breast -48.6% | HCT-116 colon -65.6% | HCC-2998 colon -83.3% | KM12 colon -77.2%

COc1cc(/C=C2\CN(C(=O)CCN3CCC(=NO)CC3)C/C(=C\c3cc(OC)c(OC)c(OC)c3)C2=O)cc(OC)c1OC
active: T-47D breast 4.37% | BT-549 breast -81.4% | MDA-MB-435 melanoma -81.9% | SW-620 colon -74.5% | MCF7 breast -54.3% | HCT-116 colon -56.7% | HCC-2998 colon -79.8% | KM12 colon -83.9%

O=C(Nc1cccc2c1C(=O)c1cccc(Nc3cccc4c3C(=O)c3cccc(NC(=O)c5ccccc5)c3C4=O)c1C2=O)c1ccccc1
inactive: T-47D breast 116% | BT-549 breast 113% | MDA-MB-435 melanoma 104% | SW-620 colon 109% | MCF7 breast 107% | HCT-116 colon 109% | HCC-2998 colon 114% | KM12 colon 114%

O=S(=O)(Nc1ccc(Cl)cc1Cl)c1ccc(-c2cnc(C3CC3)o2)cc1
active: MDA-MB-435 melanoma -5.62%
inactive: T-47D breast 33.9% | BT-549 breast 47% | SW-620 colon 21% | MCF7 breast 15.3% | HCT-116 colon 24.9% | HCC-2998 colon 39.3% | KM12 colon 33.3%

COc1ccc(C2CC(=O)Nc3c2c(C)nn3-c2nc3ccccc3[nH]2)cc1 (centres undefined)
inactive: T-47D breast 111% | BT-549 breast 113% | MDA-MB-435 melanoma 99.9% | SW-620 colon 48.2% | MCF7 breast 91.6% | HCT-116 colon 108% | HCC-2998 colon 112% | KM12 colon 30.4%

CCOC(=O)C(=Cc1ccccc1F)C(=O)OCC
inactive: T-47D breast 67.4% | BT-549 breast 87.4% | MDA-MB-435 melanoma 84.6% | SW-620 colon 107% | MCF7 breast 58.6% | HCT-116 colon 75.1% | HCC-2998 colon 110% | KM12 colon 84.7%

CC(C)C1=C[C@@]23CC[C@@H]4[C@](C)(CCC[C@@]4(C)C(=O)OCC#CCN4CCCC4)[C@H]2C[C@@H]1[C@H]1C(=O)OC(=O)[C@H]13
inactive: T-47D breast 73.9% | BT-549 breast 87.7% | MDA-MB-435 melanoma 102% | SW-620 colon 109% | MCF7 breast 84.7% | HCT-116 colon 88.8% | HCC-2998 colon 108% | KM12 colon 87.3%

CC[C@H](Nc1cc(C)nc(N)n1)c1nc2cccc(NCc3ccc(C(=O)NO)cc3)c2c(=O)n1-c1ccccc1
active: MDA-MB-435 melanoma -15% | SW-620 colon -10.8% | HCT-116 colon -18.7%
inactive: T-47D breast 18.7% | BT-549 breast 49.1% | MCF7 breast 24.7% | HCC-2998 colon 19.9% | KM12 colon 13.1%

Oc1ccccc1/C=N/Nc1ccc2ccccc2n1
inactive: T-47D breast 21.8% | BT-549 breast 66.8% | MDA-MB-435 melanoma 65.2% | SW-620 colon 34% | HCT-116 colon 22.3% | HCC-2998 colon 68.6% | KM12 colon 46.3%
active: MCF7 breast -18%

CC(C)Oc1nc2c(c(=O)n(C)c(=O)n2C)n1C
inactive: T-47D breast 90.3% | BT-549 breast 109% | MDA-MB-435 melanoma 105% | SW-620 colon 102% | MCF7 breast 95.2% | HCT-116 colon 101% | HCC-2998 colon 101% | KM12 colon 105%

C[C@@H]1CC[C@@H]2[C@@H]1[C@H](OC(=O)/C=C/c1ccccc1)[C@]1(C3CCCCC3)C[C@@H](OC(=O)CO)[C@@]2(C)O1
inactive: T-47D breast 42.8% | MDA-MB-435 melanoma 87.9% | SW-620 colon 77.6% | MCF7 breast 38.3% | HCT-116 colon 52% | HCC-2998 colon 78% | KM12 colon 69.1%
active: BT-549 breast 0.688%

Cc1ccc(Nc2c(C(N)=O)cnc3ccc(-c4csc(N)n4)cc23)cc1
inactive: T-47D breast 96.7% | BT-549 breast 96.4% | MDA-MB-435 melanoma 102% | SW-620 colon 97% | MCF7 breast 92.4% | HCT-116 colon 93.5% | HCC-2998 colon 100% | KM12 colon 95.6%

COc1cccc2c1C(=O)c1c(O)c3c(c(O)c1C2=O)C[C@@](O)(/C(C)=N/NC(=O)c1ccc(Cl)cc1)C[C@@H]3OC1CC(N)C(O)C(C)O1 (some centres undefined)
active: T-47D breast -11.6% | BT-549 breast -45.3% | MDA-MB-435 melanoma -87.3% | SW-620 colon -36.6% | MCF7 breast -13.8% | HCT-116 colon 7.54% | HCC-2998 colon -45% | KM12 colon -26.2%

COc1ccc(-c2nn(-c3ccccc3)cc2/C=C2\SC(=O)NC2=O)cc1
inactive: T-47D breast 85.9% | BT-549 breast 101% | MDA-MB-435 melanoma 108% | SW-620 colon 107% | MCF7 breast 85.2% | HCT-116 colon 95.1% | HCC-2998 colon 109% | KM12 colon 98.1%

COc1ccc(S(=O)(=O)NCCCNc2cc(-c3c(-c4cccc(OC)c4)nc4sccn34)ccn2)cc1
inactive: BT-549 breast 45.1% | MDA-MB-435 melanoma 44.4% | SW-620 colon 63.7% | MCF7 breast 34.5% | HCT-116 colon 47.3% | HCC-2998 colon 70.7% | KM12 colon 39.6%
active: T-47D breast 2.13%

Cn1c2c(Cl)c(Cl)ccc2c2ccn3c(=O)c4ccccc4nc3c21
inactive: T-47D breast 85% | BT-549 breast 86.4% | MDA-MB-435 melanoma 98.3% | SW-620 colon 99.1% | MCF7 breast 96.2% | HCT-116 colon 90% | HCC-2998 colon 100% | KM12 colon 103%

O=C(CN1CCN(c2cc3c(cc2F)c(=O)c(C(=O)O)cn3C2CC2)CC1)Nc1nc(-c2ccc(Cl)cc2)cs1
inactive: T-47D breast 40.2% | BT-549 breast 26.3% | MDA-MB-435 melanoma 25.2% | SW-620 colon 26.2% | MCF7 breast 23.5% | HCT-116 colon 13.7% | HCC-2998 colon 29.8% | KM12 colon 21.8%
